PubChem BioAssay
Where “and” joins values, the source holds several entries; their conditions need not be identical. Equal values may be shown once. Records with an inconclusive call do not appear. Calls of active or inactive are those of the source.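 Rule for the calls, unless noted: active = normalized viability below 100% at a tested concentration; inactive = the rest.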

What was measured:
[1] = viability loss in pontine glioma line – cell-based, SU-DIPG-XXV, MIPE5.0, CellTiter-Glo, qHTS, dose response (AID 1347065; cut-off not given, nearly all actives have AC50 up to about 26 µM;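 note: cells exposed to compound for 48 hours before ATP readout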); details: CellTiter-Glo ATP luminescence
[2] = SU-DIPG-VI glioma cell viability, MIPE4.0 library, CellTiter-Glo luminescence, qHTS (AID 1347066; cut-off not given, nearly all actives have AC50 up to about 30 µM;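 note: cells exposed to compound for 48 hours before readout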); details: CellTiter-Glo ATP luminescence
[3] = JHH-DIPG-1 glioma cell viability, MIPE5.0 library, CellTiter-Glo luminescence, qHTS (AID 1347067; cut-off not given, nearly all actives have AC50 up to about 26 µM;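 note: cells exposed to compound for 48 hours before readout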); details: JHH-DIPG-1 glioma viability, CellTiter-Glo ATP luminescence
[4] = SU-DIPG-XXV glioma cell viability, MIPE5.0 library, qHTS (AID 1347068; cut-off not given, nearly all actives have IC50 up to about 30 µM)
[5] = phospholipid biosynthesis inhibitors in animal cells, primary screen, cell-based, LOPAC library, screen 4 (AID 1347384; call rule not given here); details: phospholipid biosynthesis inhibition screen, at 10 µM
[6] = survival rescue of mitochondrial mutant cells in low glucose, primary screen, MELAS cybrids, Rieske KO mouse fibroblasts, CellTiter-Glo (AID 1508586;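 active = mean z-score across replicates of 1.96 or higher in either the MELAS or the Rieske mutant cell line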;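 note: z relative to plate mean and SD of compound and empty wells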)
[7] = target: NAD(+) hydrolase SARM1 (Homo sapiens) (UniProt Q6SZW1); test: SARM1 TIR NADase inhibitors, cell lysate, NAD-Glo luminescence (AID 1508614;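 active = compound whose remaining NAD level is above about 45 nM, limit read from the data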;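 note: higher remaining NAD means stronger inhibition of SARM1 NADase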); details: SAM-TIR HEK293T lysate NADase, at 1 µM, stronger effect = higher value
[8] = target: Mitogen-activated protein kinase 7 (Homo sapiens) (UniProt Q13164); test: ERK5 transactivation activators in reporter cells, primary screen, cell-based, HTS (AID 1508626;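 active = luciferase signal above three times the same-plate solvent-only control wells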;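 note: luciferase driven by Gal4-ERK5 fusion binding five Gal4 sites before minimal TATA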); details: HeLa Gal4-ERK5 transactivation, 18 h, at 5 µM, stronger effect = higher value
[9] = viability rescue of complex I mutant cybrids, primary screen, cell-based, galactose medium, ATP luminescence (AID 1645843;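 active = z-score of at least 1.8 in each of two replicates, scored against plate mean and spread of sample wells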;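 note: positive z means more ATP and so rescue of galactose-driven cybrid death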); details: complex I mutant cybrid cells, 72 h, stronger effect = higher value
[10] = modifiers of HSF1 nuclear foci, imaging, Selleck Cancer Library (AID 1347162; in the data active = plate-normalised HSF1 focus index below about 0.46); details: human cells, at 10 µM; SSMD: measured here: HSF1 foci SSMD mean; cell count: measured here: cell number; plate-normalised HSF1 focus index: stronger effect = lower value
[11] = ovarian cancer cell viability with rucaparib, profiling panel, oncology-focused library, rucaparib conditional (AID 1508598); details: patient-derived ovarian cancer cells, CellTiter-Glo viability, 144 h, stronger effect = lower value
[12] = LFS_MB_P medulloblastoma growth inhibition, cell-based, chromothripsis tumors, cisplatin or BGB combos (AID 1671449; in the data active = inhibition above about 80%;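 note: cells exposed for 96 hours; 0% = vehicle DMSO and 100% = killing by high DMSO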); details: LFS_MB_P medulloblastoma cells
[13] = HDN33 neuroblastoma growth inhibition, cell-based, chromothripsis tumors, cisplatin or BGB combos (AID 1671450; in the data active = inhibition above about 80%;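 note: cells exposed to compound for four days; 0% = vehicle DMSO and 100% = cell killing by high DMSO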); details: HDN33 neuroblastoma cells, stronger effect = higher value
[14] = ICB984 medulloblastoma cell growth inhibition, synergistic combos for chromothripsis tumors, cisplatin or BGB combos (AID 1671451; call rule not given here;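 note: cells exposed for 96 hours before readout; 0% = vehicle DMSO and 100% = killing by high DMSO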); details: ICB984 medulloblastoma cells, drug combinations, stronger effect = higher value
[15] = LFS_MB_1R medulloblastoma cell growth inhibition, synergistic combos for chromothripsis tumors, cisplatin or BGB combos (AID 1671452; in the data active = inhibition above about 80%;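 note: cells exposed for 96 hours before readout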); details: LFS_MB_1R medulloblastoma cells, stronger effect = higher value
[16] = HTB85 osteosarcoma cell growth inhibition, synergistic combos for chromothripsis tumors, BGB or cisplatin IC20 combos (AID 1671453; in the data active = inhibition above about 80%;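 note: cells exposed for 96 hours before readout; 0% = vehicle DMSO and 100% = high DMSO killing control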); details: HTB85 osteosarcoma cells, drug combinations, stronger effect = higher value
[17] = CRL2098 osteosarcoma cell growth inhibition, synergistic combos for chromothripsis tumors, BGB or cisplatin IC20 combos (AID 1671454; in the data active = inhibition above about 80%;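 note: cells exposed for 96 h before readout; 0% = vehicle DMSO and 100% = killing by high DMSO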); details: CRL2098 osteosarcoma cells, drug combinations, stronger effect = higher value
[18] = HD-MB03 medulloblastoma cell growth inhibition, synergistic combos for chromothripsis tumors, BGB or cisplatin IC20 combos (AID 1671455; in the data active = inhibition above about 83%;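 note: 0% = vehicle DMSO and 100% = high DMSO as cytotoxic control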); details: HD-MB03 medulloblastoma cells, stronger effect = higher value
[19] = MELAS cybrid survival, CellTiter-Glo 48 h, stronger effect = higher value
[20] = Rieske KO mouse fibroblast survival, CellTiter-Glo 72 h
[21] = measured here: combination with BGB IC40, at 0.05 µM

Sequence of NAD(+) hydrolase SARM1 (Homo sapiens) (Q6SZW1 whole entry, looked up, the tested form may be a part): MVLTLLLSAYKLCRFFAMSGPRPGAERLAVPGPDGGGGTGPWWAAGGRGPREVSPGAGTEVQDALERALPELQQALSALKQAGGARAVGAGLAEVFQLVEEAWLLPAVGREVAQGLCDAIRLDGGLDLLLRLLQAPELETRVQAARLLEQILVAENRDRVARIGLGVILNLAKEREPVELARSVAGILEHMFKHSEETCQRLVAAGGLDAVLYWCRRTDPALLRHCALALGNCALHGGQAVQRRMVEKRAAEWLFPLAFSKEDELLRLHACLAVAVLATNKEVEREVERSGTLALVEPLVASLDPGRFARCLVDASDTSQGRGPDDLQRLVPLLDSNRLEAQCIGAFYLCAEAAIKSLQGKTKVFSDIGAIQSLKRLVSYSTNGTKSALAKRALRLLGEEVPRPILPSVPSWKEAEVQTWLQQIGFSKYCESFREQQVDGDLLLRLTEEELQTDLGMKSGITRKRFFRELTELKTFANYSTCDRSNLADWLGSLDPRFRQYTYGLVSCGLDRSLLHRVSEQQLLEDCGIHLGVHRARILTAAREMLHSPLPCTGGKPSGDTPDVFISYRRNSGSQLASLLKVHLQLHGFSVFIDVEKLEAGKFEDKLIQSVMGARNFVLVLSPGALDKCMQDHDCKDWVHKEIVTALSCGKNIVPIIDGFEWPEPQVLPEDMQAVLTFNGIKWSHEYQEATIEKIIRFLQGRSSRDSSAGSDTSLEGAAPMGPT
Sequence of Mitogen-activated protein kinase 7 (Homo sapiens) (Q13164 whole entry, looked up, the tested form may be a part): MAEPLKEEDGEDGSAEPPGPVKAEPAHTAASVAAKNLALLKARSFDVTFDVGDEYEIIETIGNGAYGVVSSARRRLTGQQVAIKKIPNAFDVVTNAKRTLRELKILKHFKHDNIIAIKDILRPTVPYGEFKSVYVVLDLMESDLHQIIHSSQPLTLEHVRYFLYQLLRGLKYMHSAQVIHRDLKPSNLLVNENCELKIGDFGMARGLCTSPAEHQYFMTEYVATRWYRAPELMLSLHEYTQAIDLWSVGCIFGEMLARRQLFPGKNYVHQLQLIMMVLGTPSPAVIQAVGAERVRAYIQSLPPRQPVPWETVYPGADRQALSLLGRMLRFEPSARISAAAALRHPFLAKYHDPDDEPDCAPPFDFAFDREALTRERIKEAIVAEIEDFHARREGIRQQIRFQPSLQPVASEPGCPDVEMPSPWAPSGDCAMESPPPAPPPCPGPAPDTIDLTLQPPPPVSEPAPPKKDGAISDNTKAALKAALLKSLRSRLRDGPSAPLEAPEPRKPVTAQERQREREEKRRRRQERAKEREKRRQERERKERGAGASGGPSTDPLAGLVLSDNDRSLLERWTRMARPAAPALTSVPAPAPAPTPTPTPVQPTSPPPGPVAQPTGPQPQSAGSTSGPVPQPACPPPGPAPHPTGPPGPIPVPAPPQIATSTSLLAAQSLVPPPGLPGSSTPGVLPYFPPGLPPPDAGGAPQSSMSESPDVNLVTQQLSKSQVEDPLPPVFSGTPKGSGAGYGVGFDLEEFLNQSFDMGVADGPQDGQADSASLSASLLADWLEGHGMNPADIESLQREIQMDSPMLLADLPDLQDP

CC[N+](CC)(CC)CCOc1cccc(OCC[N+](CC)(CC)CC)c1OCC[N+](CC)(CC)CC
outcome [1]: inactive | outcome [2]: inactive | outcome [3]: inactive | outcome [4]: inactive | outcome [5]: inactive | z-score [6, 19]: -0.318 (inactive) and -0.405 (inactive) and -0.918 (inactive) | z-score [6, 20]: 0.619 and -0.334 and -0.59 | remaining NAD [7]: 10 nM (inactive) | luciferase signal [8]: 216 AU (active) | z-score [9]: 0.34 (inactive) and 0.415 (inactive)

NC(=O)c1ncn([C@@H]2O[C@H](CO)[C@@H](O)[C@H]2O)n1
outcome [1]: inactive | outcome [2]: inactive | outcome [3]: inactive | outcome [4]: inactive | outcome [5]: inactive | z-score [6, 19]: -1.67 (inactive) and -1.08 (inactive) | z-score [6, 20]: -1.02 and -1.08 | remaining NAD [7]: 10 nM (inactive) | luciferase signal [8]: 36 AU (inactive) | z-score [9]: 0.88 (inactive) and 1.56 (inactive)

Cn1nnc2c(C(N)=O)ncn2c1=O
outcome [1]: inactive | outcome [2]: inactive | outcome [3]: inactive | outcome [4]: inactive | SSMD [10]: 1.56 | cell count [10]: 7070 | plate-normalised HSF1 focus index [10]: 1.09 (inactive) | z-score [6, 19]: -0.452 (inactive) and 0.68 (inactive) and -0.709 (inactive) | z-score [6, 20]: 0.371 and -0.0371 and -0.913 | viability ([11]; at 0.000305 µM, OCI-C5x cells, with rucaparib 10 µM, 100% = cells with rucaparib alone): 103% (inactive) | viability ([11]; at 0.000305 µM, OCI-C5x cells, without rucaparib): 108% (inactive) | viability ([11]; at 0.000305 µM, OCI-P5x cells, with rucaparib 20 µM, 100% = cells with rucaparib alone): 91% (active) | viability ([11]; at 0.000305 µM, OCI-P5x cells, without rucaparib): 88.3% (active) | viability ([11]; at 0.00122 µM, OCI-C5x cells, with rucaparib 10 µM, 100% = cells with rucaparib alone): 103% (inactive) | viability ([11]; at 0.00122 µM, OCI-C5x cells, without rucaparib): 109% (inactive) | viability ([11]; at 0.00122 µM, OCI-P5x cells, with rucaparib 20 µM, 100% = cells with rucaparib alone): 108% (inactive) | viability ([11]; at 0.00122 µM, OCI-P5x cells, without rucaparib): 98.5% (active) | viability ([11]; at 0.00488 µM, OCI-C5x cells, with rucaparib 10 µM, 100% = cells with rucaparib alone): 113% (inactive) | viability ([11]; at 0.00488 µM, OCI-C5x cells, without rucaparib): 110% (inactive) | viability ([11]; at 0.00488 µM, OCI-P5x cells, with rucaparib 20 µM, 100% = cells with rucaparib alone): 110% (inactive) | viability ([11]; at 0.00488 µM, OCI-P5x cells, without rucaparib): 101% (inactive) | viability ([11]; at 0.0195 µM, OCI-C5x cells, with rucaparib 10 µM, 100% = cells with rucaparib alone): 118% (inactive) | viability ([11]; at 0.0195 µM, OCI-C5x cells, without rucaparib): 108% (inactive) | viability ([11]; at 0.0195 µM, OCI-P5x cells, with rucaparib 20 µM, 100% = cells with rucaparib alone): 106% (inactive) | viability ([11]; at 0.0195 µM, OCI-P5x cells, without rucaparib): 106% (inactive) | viability ([11]; at 0.0781 µM, OCI-C5x cells, with rucaparib 10 µM, 100% = cells with rucaparib alone): 102% (inactive) | viability ([11]; at 0.0781 µM, OCI-C5x cells, without rucaparib): 101% (inactive) | viability ([11]; at 0.0781 µM, OCI-P5x cells, with rucaparib 20 µM, 100% = cells with rucaparib alone): 112% (inactive) | viability ([11]; at 0.0781 µM, OCI-P5x cells, without rucaparib): 104% (inactive) | viability ([11]; at 0.313 µM, OCI-C5x cells, with rucaparib 10 µM, 100% = cells with rucaparib alone): 101% (inactive) | viability ([11]; at 0.313 µM, OCI-C5x cells, without rucaparib): 104% (inactive) | viability ([11]; at 0.313 µM, OCI-P5x cells, with rucaparib 20 µM, 100% = cells with rucaparib alone): 111% (inactive) | viability ([11]; at 0.313 µM, OCI-P5x cells, without rucaparib): 109% (inactive) | viability ([11]; at 1.25 µM, OCI-C5x cells, with rucaparib 10 µM, 100% = cells with rucaparib alone): 108% (inactive) | viability ([11]; at 1.25 µM, OCI-C5x cells, without rucaparib): 90.4% (active) | viability ([11]; at 1.25 µM, OCI-P5x cells, with rucaparib 20 µM, 100% = cells with rucaparib alone): 106% (inactive) | viability ([11]; at 1.25 µM, OCI-P5x cells, without rucaparib): 110% (inactive) | viability ([11]; at 5 µM, OCI-C5x cells, with rucaparib 10 µM, 100% = cells with rucaparib alone): 96.4% (active) | viability ([11]; at 5 µM, OCI-C5x cells, without rucaparib): 92.7% (active) | viability ([11]; at 5 µM, OCI-P5x cells, with rucaparib 20 µM, 100% = cells with rucaparib alone): 95.5% (active) | viability ([11]; at 5 µM, OCI-P5x cells, without rucaparib): 114% (inactive) | remaining NAD [7]: 10 nM (inactive) | z-score [9]: -0.305 (inactive) and -0.09 (inactive) and 0.155 (inactive) | inhibition ([12]; at 0.5 µM, stronger effect = higher value): -17.4% (inactive) and 18.8% (inactive) | inhibition ([12]; measured here: combination with BGB IC20, at 0.005 µM): -10.2% and -21.6% | inhibition ([12]; measured here: combination with BGB IC40, at 0.005 µM): 14.1% and -10.5% | inhibition [12, 21]: 2.17% and -11.4% | inhibition ([12]; measured here: combination with cisplatin, at 0.5 µM, stronger effect = higher value): -29.5% and 9.38% | inhibition ([12]; measured here: combination with cisplatin, at 5 µM, stronger effect = higher value): -24.1% and -22.5% | inhibition ([13]; BGB combo, at 5 µM): 22.2% and -9.06% | inhibition ([13]; at 0.5 µM): 13.3% (inactive) and -1.85% (inactive) | inhibition ([13]; cisplatin combo, at 5 µM): 6.08% and -19.1% | inhibition ([13]; measured here: with BGB IC20 combination, at 0.5 µM): 17.6% and 6.04% | inhibition ([13]; measured here: with cisplatin IC20 combination, at 0.5 µM): 10.1% and -5.64% | inhibition ([13]; single agent, at 5 µM): 14.8% and -8.19% | inhibition ([14]; BGB IC20 combo, at 0.005 µM): -9.22% and 1.55% | inhibition ([14]; BGB IC40 combo, at 0.005 µM): -2.52% and -17.2% | inhibition ([14]; BGB IC40 combo, at 0.05 µM): -13.6% and -3.32% | inhibition ([14]; at 0.5 µM): -14.5% (inactive) and -3.73% (inactive) | inhibition ([14]; cisplatin combo, at 0.05 µM): -17.6% and -3.32% | inhibition ([14]; cisplatin combo, at 0.5 µM): -0.899% and 2.38% | inhibition ([14]; cisplatin combo, at 5 µM): -10.6% and -15.5% | inhibition ([14]; measured here: 5 uM single agent, at 5 µM): 10.8% and -28.4% | inhibition ([15]; at 0.5 µM): -13.9% (inactive) and 3.35% (inactive) | inhibition [15, 21]: -9.42% and 8.49% | inhibition ([15]; measured here: combination with cisplatin, at 0.5 µM): -8.99% and 3.26% | inhibition ([15]; measured here: combination with cisplatin, at 5 µM): -56.8% and -3.5% | inhibition ([16]; at 0.5 µM): 6.66% (inactive) and -23.3% (inactive) | inhibition ([16]; measured here: with BGB IC20, at 0.5 µM): 9.09% and -44.6% | inhibition ([16]; measured here: with BGB IC20, at 5 µM): 6.52% and -4.64% | inhibition ([16]; measured here: with cisplatin IC20, at 0.5 µM): -3.99% and -22.6% | inhibition ([16]; measured here: with cisplatin IC20, at 5 µM): -15.9% and 29.4% | inhibition ([16]; single agent, at 5 µM): 7.64% and -1.96% | inhibition ([17]; at 0.5 µM): -9.21% (inactive) and -17.1% (inactive) | inhibition ([17]; measured here: combination with BGB at IC20, at 0.5 µM): -17.8% and -2.5% | inhibition ([17]; measured here: combination with cisplatin at IC20, at 0.5 µM): 7.75% and -28.9% | inhibition ([18]; at 0.5 µM): -0.81% (inactive) and -5.74% (inactive) | inhibition ([18]; measured here: combo with BGB at IC20, at 0.5 µM): -12.4% and -6.59% | inhibition ([18]; measured here: combo with cisplatin at IC20, at 0.5 µM): 4.26% and -10.3%
